According to the supplement of paper PMC4466140:

Tests used:
Assay in all cases: SPOT peptide array binding signal intensity (averaged, normalized) (arbitrary units (background-subtracted, floor 0; scale differs between SH3 domains)); higher = stronger binding of the SH3 domain to the peptide
[1] = target: CaNbp2
Procedure: (§1)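 GST-tagged SH3 domains from S. cerevisiae (Sc), A. gossypii (Ag), C. albicans (Ca) and S. pombe (Sp) were incubated at 10 ug/ml overnight at 4 C on cellulose SPOT membranes carrying 292 synthetic 15-mer peptides mined from the S. cerevisiae proteome (cysteines replaced by serines). Binding was detected with anti-GST antibody, HRP secondary and chemiluminescence, quantified with Genespotter, and reported as normalized spot intensities averaged over biological replicates.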

[2] = target: CaRvs167
Procedure: as §1

[3] = target: CaRvs167-3
Procedure: as §1

[4] = target: CaSho1
Procedure: as §1

[5] = target: CaSla1-D1-D2
Procedure: as §1

[6] = target: CaSla1-D3
Procedure: as §1

[7] = target: ScAbp1
Procedure: as §1

[8] = target: ScBbc1
Procedure: as §1

[9] = target: ScBem1-D1
Procedure: as §1

[10] = target: ScBzz1-D1
Procedure: as §1

[11] = target: ScBzz1-D2
Procedure: as §1

[12] = target: ScCyk3
Procedure: as §1

[13] = target: ScFus1
Procedure: as §1

[14] = target: ScHof1
Procedure: as §1

[15] = target: ScHse1
Procedure: as §1

[16] = target: ScLsb1
Procedure: as §1

[17] = target: ScLsb2
Procedure: as §1

[18] = target: ScLsb3
Procedure: as §1

[19] = target: ScLsb4
Procedure: as §1

[20] = target: ScMyo3
Procedure: as §1

[21] = target: ScMyo5
Procedure: as §1

[22] = target: ScNbp2
Procedure: as §1

[23] = target: ScPex13
Procedure: as §1

[24] = target: ScRvs167
Procedure: as §1

[25] = target: ScSho1
Procedure: as §1

[26] = target: ScSla1-D1-D2
Procedure: as §1

[27] = target: ScSla1-D3
Procedure: as §1

[28] = target: SpAbp1-D1
Procedure: as §1

[29] = target: SpBbc1
Procedure: as §1

[30] = target: SpBzz1-D1
Procedure: as §1

[31] = target: SpBzz1-D2
Procedure: as §1

[32] = target: SpCyk3
Procedure: as §1

[33] = target: SpHof1
Procedure: as §1

[34] = target: SpHof1-2
Procedure: as §1

[35] = target: SpHof1-3
Procedure: as §1

[36] = target: SpHse1
Procedure: as §1

[37] = target: SpLsb1
Procedure: as §1

[38] = target: SpLsb4
Procedure: as §1

[39] = target: SpMyo1
Procedure: as §1

[40] = target: SpNbp2
Procedure: as §1

[41] = target: SpPex13
Procedure: as §1

[42] = target: SpRvs167
Procedure: as §1

[43] = target: SpSla1-D1-D2
Procedure: as §1

[44] = target: SpSla1-D3
Procedure: as §1

[45] = target: AgAbp1
Procedure: as §1

[46] = target: AgBbc1
Procedure: as §1

[47] = target: AgBem1-D1
Procedure: as §1

[48] = target: AgBzz1-D1
Procedure: as §1

[49] = target: AgBzz1-D2
Procedure: as §1

[50] = target: AgCyk3
Procedure: as §1

[51] = target: AgFus1
Procedure: as §1

[52] = target: AgHof1
Procedure: as §1

[53] = target: AgHse1
Procedure: as §1

[54] = target: AgLsb1
Procedure: as §1

[55] = target: AgLsb4
Procedure: as §1

[56] = target: AgMyo5
Procedure: as §1

[57] = target: AgNbp2
Procedure: as §1

[58] = target: AgRvs167
Procedure: as §1

[59] = target: AgSho1
Procedure: as §1

[60] = target: AgSla1-D1-D2
Procedure: as §1

[61] = target: AgSla1-D3
Procedure: as §1

[62] = target: CaAbp1-D1
Procedure: as §1

[63] = target: CaAbp1-D2
Procedure: as §1

[64] = target: CaBbc1
Procedure: as §1

[65] = target: CaBem1-D1
Procedure: as §1

[66] = target: CaBzz1-D1
Procedure: as §1

[67] = target: CaBzz1-D2
Procedure: as §1

[68] = target: CaCyk3
Procedure: as §1

[69] = target: CaFus1
Procedure: as §1

[70] = target: CaHof1
Procedure: as §1

[71] = target: CaHse1
Procedure: as §1

[72] = target: CaLsb1
Procedure: as §1

[73] = target: CaLsb4
Procedure: as §1

[74] = target: CaMyo5
Procedure: as §1

PKMLPIPSKPTLFDL
SPOT peptide array binding signal intensity [1]: 303
SPOT peptide array binding signal intensity [2]: 47
SPOT peptide array binding signal intensity [3]: ≤ 0
SPOT peptide array binding signal intensity [4]: 1680
SPOT peptide array binding signal intensity [5]: 188
SPOT peptide array binding signal intensity [6]: 116
SPOT peptide array binding signal intensity [7]: 14
SPOT peptide array binding signal intensity [8]: 0.5
SPOT peptide array binding signal intensity [9]: ≤ 0
SPOT peptide array binding signal intensity [10]: 9
SPOT peptide array binding signal intensity [11]: 22
SPOT peptide array binding signal intensity [12]: 3
SPOT peptide array binding signal intensity [13]: 405
SPOT peptide array binding signal intensity [14]: ≤ 0
SPOT peptide array binding signal intensity [15]: 73.5
SPOT peptide array binding signal intensity [16]: 11.5
SPOT peptide array binding signal intensity [17]: ≤ 0
SPOT peptide array binding signal intensity [18]: 172
SPOT peptide array binding signal intensity [19]: 80
SPOT peptide array binding signal intensity [20]: 0.5
SPOT peptide array binding signal intensity [21]: 2
SPOT peptide array binding signal intensity [22]: 240
SPOT peptide array binding signal intensity [23]: 229
SPOT peptide array binding signal intensity [24]: 30.5
SPOT peptide array binding signal intensity [25]: 673
SPOT peptide array binding signal intensity [26]: 179
SPOT peptide array binding signal intensity [27]: 374
SPOT peptide array binding signal intensity [28]: 286
SPOT peptide array binding signal intensity [29]: 0.5
SPOT peptide array binding signal intensity [30]: 426
SPOT peptide array binding signal intensity [31]: 20.5
SPOT peptide array binding signal intensity [32]: ≤ 0
SPOT peptide array binding signal intensity [33]: 154
SPOT peptide array binding signal intensity [34]: 410
SPOT peptide array binding signal intensity [35]: 433
SPOT peptide array binding signal intensity [36]: 136
SPOT peptide array binding signal intensity [37]: 15.5
SPOT peptide array binding signal intensity [38]: 402
SPOT peptide array binding signal intensity [39]: 82
SPOT peptide array binding signal intensity [40]: 55.5
SPOT peptide array binding signal intensity [41]: 39.5
SPOT peptide array binding signal intensity [42]: 45.3
SPOT peptide array binding signal intensity [43]: 12
SPOT peptide array binding signal intensity [44]: 132

KRKRFNLLLPKPYLT
SPOT peptide array binding signal intensity [45]: 46
SPOT peptide array binding signal intensity [46]: 16.5
SPOT peptide array binding signal intensity [47]: 136
SPOT peptide array binding signal intensity [48]: 33
SPOT peptide array binding signal intensity [49]: 19.5
SPOT peptide array binding signal intensity [50]: 3
SPOT peptide array binding signal intensity [51]: 356
SPOT peptide array binding signal intensity [52]: 49.5
SPOT peptide array binding signal intensity [53]: 745
SPOT peptide array binding signal intensity [54]: 14.5
SPOT peptide array binding signal intensity [55]: 104
SPOT peptide array binding signal intensity [56]: 0.75
SPOT peptide array binding signal intensity [57]: 99
SPOT peptide array binding signal intensity [58]: 6.17
SPOT peptide array binding signal intensity [59]: 58
SPOT peptide array binding signal intensity [60]: 578
SPOT peptide array binding signal intensity [61]: 4
SPOT peptide array binding signal intensity [62]: 458
SPOT peptide array binding signal intensity [63]: 418
SPOT peptide array binding signal intensity [64]: 39.5
SPOT peptide array binding signal intensity [65]: 31
SPOT peptide array binding signal intensity [66]: 28
SPOT peptide array binding signal intensity [67]: 46.5
SPOT peptide array binding signal intensity [68]: 5
SPOT peptide array binding signal intensity [69]: 548
SPOT peptide array binding signal intensity [70]: 1.5
SPOT peptide array binding signal intensity [71]: 25.5
SPOT peptide array binding signal intensity [72]: 8
SPOT peptide array binding signal intensity [73]: 43.5
SPOT peptide array binding signal intensity [74]: 1
SPOT peptide array binding signal intensity [1]: 192
SPOT peptide array binding signal intensity [2]: 8.5
SPOT peptide array binding signal intensity [3]: 692
SPOT peptide array binding signal intensity [4]: 592
SPOT peptide array binding signal intensity [5]: 1
SPOT peptide array binding signal intensity [6]: 6.5
SPOT peptide array binding signal intensity [7]: 24
SPOT peptide array binding signal intensity [8]: 6
SPOT peptide array binding signal intensity [9]: 22
SPOT peptide array binding signal intensity [10]: 3
SPOT peptide array binding signal intensity [11]: 40
SPOT peptide array binding signal intensity [12]: 58
SPOT peptide array binding signal intensity [13]: 570
SPOT peptide array binding signal intensity [14]: ≤ 0
SPOT peptide array binding signal intensity [15]: 1210
SPOT peptide array binding signal intensity [16]: 34.8
SPOT peptide array binding signal intensity [17]: 8.5
SPOT peptide array binding signal intensity [18]: 114
SPOT peptide array binding signal intensity [19]: 10
SPOT peptide array binding signal intensity [20]: 1.5
SPOT peptide array binding signal intensity [21]: 0.5
SPOT peptide array binding signal intensity [22]: 158
SPOT peptide array binding signal intensity [23]: 0.75
SPOT peptide array binding signal intensity [24]: 5
SPOT peptide array binding signal intensity [25]: 474
SPOT peptide array binding signal intensity [26]: 96
SPOT peptide array binding signal intensity [27]: 2.75
SPOT peptide array binding signal intensity [28]: 146
SPOT peptide array binding signal intensity [29]: 10.8
SPOT peptide array binding signal intensity [30]: 94.5
